Screens from PubChem.
SW480 rerep – DNA re-replication induction in SW480 cells | SW480 DNA re-replication, Hoechst DNA content imaging, 48 h | Potency, µM (series often up to 46.1 µM), without a hit: at the top dose re-replication activation, usual class: activators | hit rate 1.8% among 340,000; note: % of control where 0% means no effect; nearly all actives have a fitted effect of over 55% in size
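Cells (250 per well) received 23 nL compound or DMSO by pin tool and were kept 48 hr at 37 C, 5% CO2. Nuclei were then stained with Hoechst for 40 min and scanned for DNA content.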
ELG1 repair inh – inhibitors of ELG1-dependent DNA repair in HEK293T cells; AID 504467; Potency, µM (highest dose often 46.1 µM), without a hit: top-dose activity change, negative = inhibition, hits mostly inhibitors; HEK293T ELG1-luciferase reporter, luminescence, 16 h; DNA damage induced by 5-fluorouridine; hit rate 2.3% among 330,000; note: % is set by controls: 0 for no effect and ±100 for the full control effect; nearly all actives have a fitted effect of over 55% in size
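In this reporter screen, reduction of luminescence relative to DMSO vehicle indicated activity. Compounds and 5-fluorouridine were added together to 2,000 cells per well, incubated for 16 hr at 37 °C, then developed with ONE-Glo.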
KB-3-1 cytotox – kills parental KB-3-1 adenocarcinoma cells; KB-3-1 viability, CellTiter-Glo ATP luminescence, 72 h; hit rate 1.4% among 400,000; Potency, µM (doses to about 46.1 µM), actives largely listed as cytotoxic; note: % is set by controls: 0 for no effect and ±100 for the full control effect; nearly all actives have a fitted effect of over 60% in size
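Screening of KB-3-1 cells (DMEM, 10% FBS, phenol-red free) ran from lowest to highest compound concentration; after 72 h at 37 °C viability was read luminescently and curves fitted.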
KB-V1 cytotox – KB-V1 MDR subline cytotoxicity; hit rate 3.4% among 400,000; Potency, µM (doses to about 46.1 µM), usual class: cytotoxic; KB-V1 MDR cells viability, CellTiter-Glo, 72 h; note: % is set by controls: 0 for no effect and ±100 for the full control effect; nearly all actives have a fitted effect of over 60% in size
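Cytotoxicity via CellTiter-Glo luminescence after 72 h compound exposure at 37 degrees C. Cells: drug-selected KB-V1 line, DMEM phenol-red free plus 10% FBS. Compounds tested at multiple concentrations; normalized data fitted to concentration-effect curves.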
MCF10A rerep – induces DNA re-replication in MCF 10a normal breast cells; MCF 10A DNA re-replication, Hoechst nuclear intensity, 48 h; Potency, µM (titrated, usually from 46.1 µM), for inactives: at the highest dose activity, positive = re-replication, usual class: activators; hit rate 2.9% among 350,000; AID 624296; note: % of control where 0% means no effect; nearly all actives have a fitted effect of over 50% in size
* = called active by the depositor; [ ] = remark or other dose. Only some compounds are listed: those with a hit (about 8.1% of all), similar ones and a draw of the others. Calls come from the whole dose curve; as a rule, active = well fitted curve in the direction sought with a large enough effect; inconclusive = small, poorly fitted or top-dose-only effect, or another doubt; inactive = no such curve, though single readings can be large; an effect the other way counts as inactive or inconclusive. Potency is the fitted concentration of half-maximal effect.

How did COc1ccc2c(c1)c1ccc3c(c1n2C)C(=O)C=CC3=O do in these assays?
SW480 rerep: -5%; ELG1 repair inh: -10%; KB-3-1 cytotox: inactive; KB-V1 cytotox: inactive; MCF10A rerep: inconclusive

Results for CC(C)OCCCNC(=O)c1ccc(Br)cc1 ?
SW480 rerep: -8%; ELG1 repair inh: inconclusive; KB-3-1 cytotox: inactive; KB-V1 cytotox: inactive; MCF10A rerep: -2%

How did COc1ccc(CC2(CO)COc3ccccc3C2=O)cc1 (centres undefined) do in these assays?
SW480 rerep: 16µM*; KB-3-1 cytotox: inconclusive; KB-V1 cytotox: 13µM*; MCF10A rerep: inconclusive

How did CC1CN(S(=O)(=O)c2cccc3nsnc23)CC(C)O1 (centres undefined) do in these assays?
SW480 rerep: 21%; ELG1 repair inh: 0%; KB-3-1 cytotox: inconclusive; KB-V1 cytotox: inactive; MCF10A rerep: 18µM*

What do the screens show for `CC1Cc2ccccc2N1C(=O)CSc1ccccc1` (centres undefined)?
SW480 rerep: -8%; ELG1 repair inh: inconclusive; KB-3-1 cytotox: inactive; KB-V1 cytotox: 16µM*; MCF10A rerep: -3%

Results for COc1ccc(CN2C(=O)CSCC2(C)C(=O)NC(C)C)cc1 (centres undefined) ?
KB-3-1 cytotox: inactive; KB-V1 cytotox: inactive

What do the screens show for `CCOC(=O)c1sc(NC(=O)c2cccnc2)c(C#N)c1C`?
SW480 rerep: -2%[9.22 µM]; ELG1 repair inh: 18µM*; KB-3-1 cytotox: inactive; KB-V1 cytotox: inactive; MCF10A rerep: -1%

What do the screens show for `NC(=O)COc1ccc(NS(=O)(=O)Cc2ccccc2)cc1`?
SW480 rerep: -5%; ELG1 repair inh: 7%; KB-3-1 cytotox: inactive; KB-V1 cytotox: inactive; MCF10A rerep: -3%

Results for Cc1noc(C)c1CSc1nc2[nH]ncc2c(=O)n1-c1ccccc1 ?
SW480 rerep: inconclusive; ELG1 repair inh: inconclusive; KB-3-1 cytotox: inconclusive; KB-V1 cytotox: inconclusive; MCF10A rerep: 1.3µM*

What do the screens show for `Cc1nnsc1S(=O)c1ccc(Cl)cc1` (centres undefined)?
SW480 rerep: inconclusive; ELG1 repair inh: inconclusive; KB-3-1 cytotox: inconclusive; KB-V1 cytotox: inactive; MCF10A rerep: 2%

Results for COc1cc(CCC(=O)OCC(=O)Nc2ncc(Cl)cc2Cl)cc(OC)c1OC ?
SW480 rerep: -1%; ELG1 repair inh: 19%; KB-3-1 cytotox: inactive; KB-V1 cytotox: inactive; MCF10A rerep: 1%

Results for COc1cccc(Cl)c1NC(=O)N1CCc2c([nH]c3ccccc23)C1C(F)(F)F (centres undefined) ?
SW480 rerep: inconclusive; ELG1 repair inh: inconclusive; KB-3-1 cytotox: inactive; KB-V1 cytotox: inactive; MCF10A rerep: 5.8µM*

What do the screens show for `O=C(Oc1ccc(=O)[nH]n1)c1ccccc1`?
KB-3-1 cytotox: inactive; KB-V1 cytotox: inactive

What do the screens show for `COc1ccc(CNCC(O)(c2ccccc2)c2ccccc2)cc1OC`?
SW480 rerep: 1%; ELG1 repair inh: 23µM*; KB-3-1 cytotox: inactive; KB-V1 cytotox: inactive; MCF10A rerep: -1%

Results for CCCNC(=O)c1cn(CC)c2cc(N3CCN(C(=O)c4ccco4)CC3)c(F)cc2c1=O ?
SW480 rerep: -13%; ELG1 repair inh: 13µM*; KB-3-1 cytotox: inactive; KB-V1 cytotox: inactive; MCF10A rerep: -2%

Results for O=C(Cc1ccc(-n2cccc2)cc1)NCc1ccccc1Cl ?
SW480 rerep: 18µM*; ELG1 repair inh: -15%; KB-3-1 cytotox: inconclusive; KB-V1 cytotox: inactive; MCF10A rerep: 4.1µM*

How did NC(=O)c1ccc(-c2ccc(Br)cc2)o1 do in these assays?
SW480 rerep: 0%; ELG1 repair inh: inconclusive; KB-3-1 cytotox: 8.2µM*; KB-V1 cytotox: 8.2µM*; MCF10A rerep: 14%

Results for COc1ccccc1NC(=O)Nc1nnc(C(C)c2ccccc2)s1 (centres undefined) ?
SW480 rerep: inconclusive; ELG1 repair inh: 25%; KB-3-1 cytotox: inactive; KB-V1 cytotox: inactive; MCF10A rerep: 23µM*

How did CN(CCOc1ccc(Cl)cc1)C(=O)c1cccc(S(=O)(=O)N2CCN(c3ccccc3)CC2)c1 do in these assays?
SW480 rerep: -10%; KB-3-1 cytotox: inconclusive; KB-V1 cytotox: inconclusive; MCF10A rerep: 9%

Results for COc1ccccc1NC(=O)Nc1nnc(C(C)C)s1 ?
SW480 rerep: -4%; ELG1 repair inh: inconclusive; KB-3-1 cytotox: inactive; KB-V1 cytotox: inactive; MCF10A rerep: -6%

What do the screens show for `CCN(CC(=O)Nc1ccc(OC)c(OC)c1)S(=O)(=O)c1ccc(C)cc1`?
SW480 rerep: -5%; ELG1 repair inh: inconclusive; KB-3-1 cytotox: inactive; KB-V1 cytotox: 13µM*; MCF10A rerep: 1%

Results for CCCNC(=O)N1CCCC(C(=O)c2cccc(Cl)c2)C1 (centres undefined) ?
SW480 rerep: -2%; ELG1 repair inh: 6%; KB-3-1 cytotox: inactive; KB-V1 cytotox: inactive; MCF10A rerep: 1%

How did O=C(CSc1nc2ccc(NC(=O)CSc3nnnn3-c3ccccc3)cc2s1)Nc1ccccc1 do in these assays?
SW480 rerep: 3%; ELG1 repair inh: inconclusive; KB-3-1 cytotox: inactive; KB-V1 cytotox: inactive; MCF10A rerep: inconclusive

What do the screens show for `CCCn1c(SCC(=O)N2CCc3ccccc32)n[nH]c1=O`?
SW480 rerep: -9%; ELG1 repair inh: 23%; KB-3-1 cytotox: inactive; KB-V1 cytotox: inactive; MCF10A rerep: 2%

How did CC(=O)N1CCN(c2ccc(Nc3ncnc4c3oc3ccccc34)cc2)CC1 do in these assays?
SW480 rerep: -5%[9.22 µM]; ELG1 repair inh: inconclusive; KB-3-1 cytotox: inconclusive; KB-V1 cytotox: 21µM*; MCF10A rerep: inconclusive

Results for O=C(N/N=C\c1ccc([N+](=O)[O-])s1)c1cncc(Br)c1 ?
SW480 rerep: 5.8µM*; ELG1 repair inh: inconclusive; KB-3-1 cytotox: 5.8µM*; KB-V1 cytotox: inactive; MCF10A rerep: 7.3µM*

What do the screens show for `CC1CCCCN1C(=O)CSc1nc(-c2ccccc2)cn1N` (centres undefined)?
SW480 rerep: -6%; ELG1 repair inh: inconclusive; KB-3-1 cytotox: inactive; KB-V1 cytotox: inactive; MCF10A rerep: -1%

Results for COc1ccc(C2(CO)OC(CO)C(O)C2O)cc1 (centres undefined) ?
SW480 rerep: 11%; KB-3-1 cytotox: inactive; KB-V1 cytotox: inactive; MCF10A rerep: 1%

What do the screens show for `CCOc1ccc(N2C(=O)CC(NCCNc3ccc(C(=O)c4cccs4)cc3)C2=O)cc1` (centres undefined)?
SW480 rerep: -9%; ELG1 repair inh: inconclusive; KB-3-1 cytotox: inactive; KB-V1 cytotox: inactive; MCF10A rerep: -1%
